Measurements from PubChem BioAssay (Tox21).
Results filed as inconclusive are left out. Activity calls are given as the source filed them. Unless noted, calls follow the shape of the dose curve; as a rule, active = well fitted curve in the direction sought with a large enough effect in the repeat runs; inconclusive = weak or mixed curves; inactive = no such curve, though single readings can be large; an effect the other way counts as inactive or inconclusive.

What was measured:
[1] = qHTS assay to identify small molecule agonists of the peroxisome proliferator-activated receptor delta (PPARd) signaling pathway - cell viability counter screen (AID 743211); also: nearly all actives have a fitted effect of over 55% in size
How it was run: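 In the same wells used for beta-lactamase reporter measurement, cytotoxicity is scored by CellTiter-Glo. HEK293H PPARd-bla cells receive compound for 17 h at 37C following a 5 h settling period.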

[2] = qHTS assay to identify small molecule antagonists of the peroxisome proliferator-activated receptor delta (PPARd) signaling pathway - cell viability counter screen (AID 743213); also: nearly all actives have a fitted effect of over 50% in size
How it was run: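 Same-well viability: cells pre-incubated 5 h, dosed with compound plus 300 nM L165041, kept 17 h at 37 C, FRET substrate 2 h RT, then CellTiter-Glo 30 min RT and luminescence.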

[3] = target: Bile acid receptor (Homo sapiens) (UniProt Q96RI1); experiment: qHTS assay to identify small molecule antagonists of the farnesoid-X-receptor (FXR) signaling pathway (AID 743217; active = well fitted inhibition curve with a large enough effect in the signal ratio in the repeat runs, not every such curve was filed as active; the % refers to the signal ratio)
How it was run: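 FXR-UAS-bla HEK 293T cells pre-incubated 5 h at 37 °C, then exposed to compounds with chenodeoxycholic acid (50 uM final) for 16 h at 37 °C. Beta-lactamase reporter read by LiveBLAzer B/G FRET substrate fluorescence after 2 h at room temperature.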

[4] = qHTS assay to identify small molecule agonists of the farnesoid-X-receptor (FXR) signaling pathway - cell viability counter screen (AID 743218); also: nearly all actives have a fitted effect of over 45% in size
How it was run: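 FXR-UAS-bla HEK 293T cells, plated 5 h at 37 C, were exposed to compounds for 16 h at 37 C. CellTiter-Glo was then added to the same wells as the bla readout; luminescence read after 30 min at room temperature.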

[5] = target: Bile acid receptor (Homo sapiens) (UniProt Q96RI1); experiment: qHTS assay to identify small molecule agonists of the farnesoid-X-receptor (FXR) signaling pathway (AID 743220; active = well fitted activation curve with a large enough effect in the signal ratio in the repeat runs, not every such curve was filed as active; the % refers to the signal ratio)
How it was run: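 Beta-lactamase reporter under UAS control in GeneBLAzer FXR HEK 293T cells (5000/well) measured with LiveBLAzer FRET substrate after 2 h at room temperature. Compound exposure lasted 16 h at 37C.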

[6] = qHTS assay to identify small molecule antagonists of the farnesoid-X-receptor (FXR) signaling pathway - cell viability counter screen (AID 743221; active = well fitted cell-killing curve with a large enough effect in the repeat runs, not every such curve was filed as active; also: nearly all actives have a fitted effect of over 50% in size)
How it was run: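 Here viability was scored by luminescence after CellTiter-Glo addition to wells already read for beta-lactamase. Prior treatment: compound plus CDCA (50 uM final), 16 h, 37 C, HEK 293T FXR-bla cells.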

[7] = target: Vitamin D3 receptor (Homo sapiens) (UniProt P11473); experiment: qHTS assay to identify small molecule agonists of the vitamin D receptor (VDR) signaling pathway (AID 743222; calls by dose curve)
How it was run: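 VDR-bla cells were plated 4 h at 37C/5% CO2, then exposed to compounds in DMSO for 16 h. After LiveBLAzer B/G FRET substrate addition and 2 h at room temperature, beta-lactamase reporter fluorescence was read.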

[8] = target: Vitamin D3 receptor (Homo sapiens) (UniProt P11473); experiment: qHTS assay to identify small molecule antagonists of the vitamin D receptor (VDR) signaling pathway (AID 743223; active = well fitted inhibition curve with a large enough effect in the signal ratio in the repeat runs, not every such curve was filed as active; the % refers to the signal ratio)
How it was run: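 Inhibition of agonist-driven VDR signalling is scored in VDR-bla cells: 3 nM final 1alpha,25-dihydroxyvitamin D3 plus compound, 16 h at 37C, then beta-lactamase detection by FRET substrate fluorescence after 2 h.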

[9] = qHTS assay to identify small molecule agonists of the vitamin D receptor (VDR) signaling pathway - cell viability counter screen (AID 743224); also: series mostly up to about 63 µM; nearly all actives have a fitted effect of over 50% in size
How it was run: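 VDR-bla cells were preincubated 4 h at 37C/5% CO2, then exposed to compounds for 16 h. After the 2 h room-temperature bla FRET read, CellTiter-Glo was added to the same wells and luminescence read after 30 min.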

[10] = qHTS assay to identify small molecule antagonists of the vitamin D receptor (VDR) signaling pathway - cell viability counter screen (AID 743225); also: nearly all actives have a fitted effect of over 50% in size
How it was run: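 Compounds were pinned onto VDR-bla HEK 293T cells together with 1-alpha,25-dihydroxyvitamin D3 at 3 nM final. After 16 h at 37C and 5% CO2 plus the reporter readout, cell viability was measured by CellTiter-Glo luminescence (30 min, room temperature).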

[11] = qHTS assay to identify small molecule agonists of the NFkB signaling pathway - cell viability counter screen (AID 1159515; calls by dose curve; also: series mostly up to about 61 µM; nearly all actives have a fitted effect of over 55% in size)
How it was run: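 NFkB-bla ME-180 cells, 2,000/well, were plated overnight at 37 C, 5% CO2, then exposed to compounds in DMSO for 5 hr. After the bla FRET read, CellTiter-Glo was added to the same wells; luminescence was read after 30 min at room temperature.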

[12] = qHTS assay to identify small molecule agonists of the endoplasmic reticulum stress response signaling pathway (AID 1159516; active = well fitted activation curve with a large enough effect in the signal ratio in the repeat runs, not every such curve was filed as active; the % refers to the signal ratio)
How it was run: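 CellSensor ESRE-bla HeLa cells, carrying a beta-lactamase reporter driven by the ER stress response element, were plated overnight and exposed to compounds for 5 hr at 37 C. Reporter activity was read as FRET substrate fluorescence after 2 hr at room temperature.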

[13] = qHTS assay to identify small molecule agonists of the endoplasmic reticulum stress response signaling pathway - cell viability counter screen (AID 1159517; calls by dose curve)
How it was run: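 ESRE-bla HeLa cells, 1,500 per well, seeded overnight then treated with compounds for 5 hr at 37 C. After the beta-lactamase read, viability in the same wells is measured by CellTiter-Glo luminescence after 30 min at room temperature.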

[14] = qHTS assay to identify small molecule antagonists of the retinoid-related orphan receptor gamma (ROR-gamma) signaling pathway - cell viability counter screen (AID 1159520); also: nearly all actives have a fitted effect of over 50% in size
How it was run: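 Tet-on ROR gamma CHO cells were given compounds for 2 hr, then doxycycline hyclate at 1 uM final, and incubated 16 hr at 37 C. Viability was measured as ATP content by CellTiter-Glo luminescence.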

[15] = target: Nuclear receptor ROR-gamma (Homo sapiens) (UniProt P51449); experiment: qHTS assay to identify small molecule antagonists of the retinoid-related orphan receptor gamma (ROR-gamma) signaling pathway (AID 1159521)
How it was run: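 Test compounds were applied to Tet-on RORγ CHO cells 2 h ahead of doxycycline hyclate (1 uM final). Luciferase reporter activity was quantified by luminescence after 16 h at 37 C and 5% CO2.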

[16] = qHTS assay to identify small molecule agonists of the AP-1 signaling pathway - cell viability counter screen (AID 1159525; calls by dose curve; also: nearly all actives have a fitted effect of over 55% in size)
How it was run: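 AP-1-bla ME-180 cells in Opti-MEM with 0.5% dialyzed FBS, compound exposure 5 h at 37 C in 15-point titration. Viability read in the same wells as ATP content by CellTiter-Glo luminescence, normalised to tetra-n-octylammonium bromide and DMSO controls.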

[17] = qHTS assay to identify small molecule agonists of the AP-1 signaling pathway (AID 1159526; calls by dose curve)
[18] = target: Peroxisome proliferator-activated receptor delta (Homo sapiens) (UniProt Q03181); experiment: qHTS assay to identify small molecule agonists of the peroxisome proliferator-activated receptor delta (PPARd) signaling pathway (AID 743212; calls by dose curve)
How it was run: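 GeneBLAzer UAS-bla HEK293H cells carrying a PPARδ construct were exposed to compounds at 37 °C. Beta-lactamase activity was read by FRET fluorescence after 2 h at room temperature with LiveBLAzer B/G substrate.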

[19] = target: Peroxisome proliferator-activated receptor delta (Homo sapiens) (UniProt Q03181); experiment: qHTS assay to identify small molecule antagonists of the peroxisome proliferator-activated receptor delta (PPARd) signaling pathway (AID 743215; active = well fitted inhibition curve with a large enough effect in the signal ratio in the repeat runs, not every such curve was filed as active; the % refers to the signal ratio;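 also: cells stimulated with agonist L165041 at 300 nM final during compound exposure; series mostly up to about 62 µM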)
How it was run: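 PPARd UAS-bla HEK293H cells were pre-incubated 5 h at 37 C, then given test compounds in DMSO plus agonist L165041 (300 nM final). After 17 h at 37 C, beta-lactamase FRET substrate was added; fluorescence read after 2 h at room temperature.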

Measured: Potency

Chain of Bile acid receptor (Homo sapiens) (Q96RI1 whole entry, looked up): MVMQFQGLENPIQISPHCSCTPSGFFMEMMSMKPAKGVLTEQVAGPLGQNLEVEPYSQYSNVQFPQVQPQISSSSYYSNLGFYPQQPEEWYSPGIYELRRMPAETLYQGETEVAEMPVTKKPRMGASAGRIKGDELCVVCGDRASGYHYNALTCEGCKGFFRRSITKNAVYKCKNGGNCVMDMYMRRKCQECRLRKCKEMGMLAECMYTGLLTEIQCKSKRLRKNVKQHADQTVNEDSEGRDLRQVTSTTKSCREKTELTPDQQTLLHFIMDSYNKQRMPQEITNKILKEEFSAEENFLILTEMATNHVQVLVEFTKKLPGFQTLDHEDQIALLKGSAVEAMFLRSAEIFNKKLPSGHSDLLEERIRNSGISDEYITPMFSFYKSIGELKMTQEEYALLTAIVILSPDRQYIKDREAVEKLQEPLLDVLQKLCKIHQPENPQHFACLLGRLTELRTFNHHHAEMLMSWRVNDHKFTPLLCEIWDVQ
Chain of Peroxisome proliferator-activated receptor delta (Homo sapiens) (Q03181 whole entry, looked up): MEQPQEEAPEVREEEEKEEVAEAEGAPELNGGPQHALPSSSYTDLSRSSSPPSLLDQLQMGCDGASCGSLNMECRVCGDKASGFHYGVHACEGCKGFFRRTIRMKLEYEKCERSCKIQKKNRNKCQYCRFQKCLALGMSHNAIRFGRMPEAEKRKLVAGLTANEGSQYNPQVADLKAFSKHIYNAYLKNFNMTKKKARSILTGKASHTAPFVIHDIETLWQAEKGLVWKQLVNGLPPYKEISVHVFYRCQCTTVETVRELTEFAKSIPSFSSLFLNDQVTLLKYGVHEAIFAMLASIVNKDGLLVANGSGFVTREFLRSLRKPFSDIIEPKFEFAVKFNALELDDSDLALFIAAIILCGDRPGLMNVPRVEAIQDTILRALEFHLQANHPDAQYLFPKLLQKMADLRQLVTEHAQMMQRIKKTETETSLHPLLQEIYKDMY
Chain of Vitamin D3 receptor (Homo sapiens) (P11473 whole entry, looked up): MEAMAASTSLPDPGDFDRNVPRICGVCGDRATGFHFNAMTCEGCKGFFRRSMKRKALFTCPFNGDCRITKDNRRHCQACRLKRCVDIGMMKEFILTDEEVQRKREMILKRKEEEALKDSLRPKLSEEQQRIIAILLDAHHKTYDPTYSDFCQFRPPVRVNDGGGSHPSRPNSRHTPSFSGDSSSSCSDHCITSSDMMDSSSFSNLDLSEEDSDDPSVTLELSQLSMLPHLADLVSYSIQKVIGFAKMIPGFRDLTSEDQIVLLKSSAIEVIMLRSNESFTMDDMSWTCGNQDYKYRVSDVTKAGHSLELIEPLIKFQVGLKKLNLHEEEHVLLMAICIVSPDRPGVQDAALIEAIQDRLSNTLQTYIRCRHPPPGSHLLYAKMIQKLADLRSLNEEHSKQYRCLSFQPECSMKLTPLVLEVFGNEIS

CCC1(c2ccccc2)C(=O)NCNC1=O
not listed: [18] | [19]
inactive: all other assays above

Nc1ccc(S(=O)(=O)c2ccc(N)cc2)cc1
not listed: [7] | [8]
inactive: all other assays above

O=C(O)c1cc(N=Nc2ccc(S(=O)(=O)Nc3ccccn3)cc2)ccc1O
not listed: [3] | [5]
inactive: all other assays above

NS(=O)(=O)c1cc(C(=O)O)c(NCc2ccco2)cc1Cl
not listed: [3] | [5] | [19]
inactive: all other assays above

Nc1ccc(C(=O)O)cc1
not listed: [7] | [8]
inactive: all other assays above

O=S(=O)(O)NC1CCCCC1
not listed: [3] | [5] | [15] | [18] | [19]
inactive: all other assays above
